Only some compounds are listed: those with a hit (about 3.3% of all), similar ones and a draw of the others.
USP1 inh: inhibitors of human USP1/UAF1 deubiquitinase. O94782. recombinant USP1/UAF1, Ub-Rhodamine cleavage fluorescence. Potency, µM (top dose mostly 57.1 µM), for inactives: at the highest dose activity change, negative = inhibition, most hits filed as inhibitors. hit rate 0.23% among 390,000; further: potency means the concentration at half of the fitted maximal effect; nearly all actives have a fitted effect of over 60% in size
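1 nM enzyme complex + cpd, 15 min RT; start with Ub-Rho 150nM final; kinetic fluorescence ex 480/em 540, 6 reads q60 s. Buffer 50mM HEPES pH 7.8, 0.5mM EDTA, 0.1 mg/ml BSA, 1mM TCEP, 0.01% Tween-20.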
WRN inhibitor: blocks human WRN helicase. Potency, µM (top dose mostly 114 µM), for inactives: top-dose activity change, negative = inhibition, most hits filed as inhibitors. AID 651768. WRN helicase unwinding, fluorescent forked duplex, kinetic. hit rate 0.46% among 360,000. Q14191; further: potency means the concentration at half of the fitted maximal effect; nearly all actives have a fitted effect of over 55% in size
Target sequence (Q14191 whole entry, looked up): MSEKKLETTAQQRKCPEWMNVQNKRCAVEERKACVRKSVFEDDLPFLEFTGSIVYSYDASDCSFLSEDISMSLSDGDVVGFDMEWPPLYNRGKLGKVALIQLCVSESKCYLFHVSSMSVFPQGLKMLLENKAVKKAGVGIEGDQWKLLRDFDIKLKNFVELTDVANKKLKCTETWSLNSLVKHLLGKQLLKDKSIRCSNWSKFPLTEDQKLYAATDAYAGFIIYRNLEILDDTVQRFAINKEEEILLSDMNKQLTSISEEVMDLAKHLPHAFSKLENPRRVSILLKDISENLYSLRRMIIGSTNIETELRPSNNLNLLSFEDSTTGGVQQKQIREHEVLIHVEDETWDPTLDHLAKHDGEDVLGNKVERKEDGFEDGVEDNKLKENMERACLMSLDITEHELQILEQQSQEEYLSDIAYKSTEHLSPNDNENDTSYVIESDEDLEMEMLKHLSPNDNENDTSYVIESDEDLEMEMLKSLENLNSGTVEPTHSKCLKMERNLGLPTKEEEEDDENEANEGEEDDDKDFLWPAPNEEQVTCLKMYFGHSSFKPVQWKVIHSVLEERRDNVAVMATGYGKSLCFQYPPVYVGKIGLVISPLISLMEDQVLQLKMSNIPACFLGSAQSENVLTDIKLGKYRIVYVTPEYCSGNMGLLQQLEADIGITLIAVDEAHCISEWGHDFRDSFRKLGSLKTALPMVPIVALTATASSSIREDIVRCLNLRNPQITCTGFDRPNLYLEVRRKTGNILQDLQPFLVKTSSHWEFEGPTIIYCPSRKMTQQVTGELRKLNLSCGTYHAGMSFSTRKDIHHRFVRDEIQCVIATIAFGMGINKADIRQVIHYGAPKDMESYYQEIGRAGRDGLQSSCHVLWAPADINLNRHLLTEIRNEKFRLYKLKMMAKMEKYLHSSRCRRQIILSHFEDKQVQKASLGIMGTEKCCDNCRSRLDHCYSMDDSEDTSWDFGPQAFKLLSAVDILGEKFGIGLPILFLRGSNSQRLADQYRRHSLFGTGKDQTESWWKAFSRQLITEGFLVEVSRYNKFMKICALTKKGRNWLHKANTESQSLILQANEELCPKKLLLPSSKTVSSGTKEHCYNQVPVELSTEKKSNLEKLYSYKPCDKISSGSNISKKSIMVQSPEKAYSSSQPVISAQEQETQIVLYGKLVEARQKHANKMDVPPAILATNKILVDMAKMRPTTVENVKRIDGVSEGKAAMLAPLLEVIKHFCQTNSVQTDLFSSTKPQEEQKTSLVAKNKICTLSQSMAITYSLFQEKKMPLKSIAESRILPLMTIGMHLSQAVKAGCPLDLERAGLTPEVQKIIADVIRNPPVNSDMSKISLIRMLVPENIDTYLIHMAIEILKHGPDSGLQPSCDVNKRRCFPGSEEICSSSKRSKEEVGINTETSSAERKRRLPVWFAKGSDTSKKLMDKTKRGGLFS
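Screening of the MLSMR collection measured strand separation of a quenched forked DNA duplex (100 nM) by 20 nM WRN with 2 mM ATP, all final. Compounds were preincubated with enzyme 15 min at room temperature.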
PI5P4Ka inh: inhibitors of human PI5P4K alpha | AID 652105 | hit rate 1.2% among 330,000 | PI5P4Kalpha enzyme, ADP-Glo luminescence, 60 min; stronger effect = lower value | max response, %; active means max response of -50% or lower; inconclusive means between -30% and -50%; inactive means -30% or higher; further: value at the top dose of about 77 µM
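PI5P4Kalpha ADP-Glo assay; 5 microM ATP final; 60 min RT reaction; HEPES pH 7.4/EGTA/CHAPS, 5% DMSO; controls lacking substrate or enzyme; luminescent end-point.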
USP2a block: inhibitors of human ubiquitin-specific protease USP2a; AID 463254; Potency, µM (doses to about 38.3 µM), for inactives: at the top dose activity change, negative = inhibition, hits mostly inhibitors; O75604; USP2 core, Ub-CHOP2 coupled fluorogenic reporter, 485/531; hit rate 0.01% among 330,000;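 further: potency means the concentration at half of the fitted maximal effect; plate controls were DMSO wells for no effect and full inhibition by NEM control for full effect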
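Cell-free coupled assay: 10nM USP2 core preincubated 30min RT with compound in Tris-HCl pH 8.0/CaCl2/CHAPS buffer, then 25nM Ub-CHOP2 and 25nM reporter substrate; fluorescence (Ex 485/Em 531) read after 60min RT, normalized to NEM inhibition, concentration-response curves fitted.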
PLK1 PBD block: inhibitors of human PLK1 polo-box domain binding. hit rate 2.8% among 360,000. Plk1 PBD binding of FITC phosphopeptide, fluorescence polarization. Potency, µM, for inactives: max response, negative = inhibition, usual class: inhibitors. P53350. AID 720504; further: potency means the concentration at half of the fitted maximal effect; series mostly up to about 57 µM; nearly all actives have a fitted effect of over 65% in size
Active calls of the source: *; ? = inconclusive; . = no result shown; [ ] = remark or other dose. Unless noted, the call rests on the fitted dose curve; in most records, active means well fitted curve in the direction sought with a large enough effect; inconclusive means small, poorly fitted or top-dose-only effect, or another doubt; inactive means no such curve, though single readings can be large; an effect the other way counts as inactive or inconclusive. Unless noted, on the % scale 0 is the no-effect control and ±100 the full control effect.

SMILES | USP1 inh | WRN inhibitor | PI5P4Ka inh | USP2a block | PLK1 PBD block
COc1cccc(CNC(=O)C2CCC(CNS(=O)(=O)c3ccc(Br)s3)CC2)c1 (stereo not given) | -10% | . | . | . | .
CC(C)(C)OC(=O)N1CCC(c2c(C(=O)NCc3cccc(Cl)c3)cnn2-c2ccc(F)cc2)CC1 | -29% | . | . | . | .
CCn1c(CSc2nccn2C)nc2cc(C(=O)O)ccc21 | ? | 79µM* | 6 | 7% | -18%
Cc1cc(F)ccc1NC(=O)Cn1c(=O)ccc2cc(S(=O)(=O)N3CCC(C)CC3)ccc21 | -9% | . | . | . | .
CC(C1CC2CCC1C2)n1c(-c2ccco2)n[nH]c1=S (stereo not given) | -3% | -36% | -16 | 2% | 30µM*
COc1cc(/C=C/C(=O)OCC(=O)c2ccc3c(c2)NC(=O)CO3)ccc1OC(F)F | -3% | 0% | -22 | 2% | 19µM*
Cc1ccc(NC(=O)COC(=O)C2CC2(Cl)Cl)cc1C (stereo not given) | -4% | 7% | ? | 1% | 27µM*
O=C(Cc1nc2ccccc2[nH]c1=O)c1ccccc1 | 32µM* | -15% | -5 | 7% | -15%
Cc1cc(C(=O)CN2C(=O)c3cccc(N)c3C2=O)c(C)n1Cc1cccs1 | -2% | -11% | ? | 1% | 3.4µM*
COc1cc(NC(=O)c2ccc(Cl)cc2)c(OC)cc1NC(=O)CN1CCCCC1 | -17% | 1%[57.1 µM] | -12 | -7% | 30µM*
O=C(NCCN1CCN(c2ccccc2)CC1)c1ccccc1F | -26% | 17% | -5 | 3% | 24µM*
COc1ccccc1/C=C/c1nc2ccccc2n1C(C)C | -25% | . | . | . | .
CCN(CC)C1CC(=O)N(c2cccc(C)c2)C1=O (stereo not given) | . | . | . | 0% | .
Cc1ccccc1C(=O)Nc1c(C)nc2ccccn2c1=O | -21% | . | . | . | .
Cc1cc(O)c(Sc2ncn[nH]2)cc1NS(=O)(=O)c1ccc(Cl)cc1 | -20% | 0% | 0 | 0% | 1%
O=C(NCc1ccc(Cl)cc1)C(=O)NCC(c1ccc2c(c1)OCO2)N1CCOCC1 (stereo not given) | -18% | . | . | . | .
CCOc1[nH]c(/N=C/c2ccco2)c(C#N)c1C#N | -11% | -20%[57.1 µM] | ? | 6% | 24µM*
Nc1ccc(C(=O)Nc2ccc3c(O)cc(S(=O)(=O)O)cc3c2)cc1 | ? | -17%[11.6 µM] | -52* | . | -11%
COc1ccc(C(=O)Nc2ccc(NC(=O)c3cccs3)cc2)cc1OC | 25µM* | . | . | . | .
CCOc1ccc(/C=N/NC(=O)c2cc(-c3ccco3)nc3ccccc23)cc1 | -7% | -14% | ? | -1% | -8%
O=C(NC(=S)Nc1ccc(O)cc1)c1ccccc1Cl | -18% | -8% | 1 | 8% | 1%
CCOC(=O)C1CCN(c2c(NCCCN(CC)c3ccccc3)c(=O)c2=O)CC1 | 9% | -3% | . | -1% | -7%
Cc1ccccc1OCc1nnc(SCC(=O)O)n1-c1cccc(Cl)c1 | -6% | -3% | -53* | 0% | -19%
COc1cc(/C=C2\C(=N)N3N=C(S(C)(=O)=O)SC3=NC2=O)ccc1OCCOc1ccccc1C | -25% | 50µM* | -57* | 0% | ?
CN(C)S(=O)(=O)N1CCC(Oc2ccc(C(=O)NC3CCCCC3)cc2)CC1 | -13% | 1% | 5 | -7% | -13%
SMILES | USP1 inh | WRN inhibitor | PI5P4Ka inh | USP2a block | PLK1 PBD block
CCC(Sc1nc2ccccc2c2nc(CCn3c(C)nc4ccccc43)nn12)C(=O)Nc1ccc(F)cc1 (stereo not given) | -11% | . | . | . | .
O=C1C=C(O)c2c(O)cc(O)c(O)c2C1=O | -23% | ? | -68* | . | ?
COc1ccc(C)cc1NC(=O)c1nnn(Cc2cccc(F)c2)c1N | -1% | -3% | 1 | 0% | 38µM*
CCC(C)NC(=O)CSc1nc2n[nH]c(C)c2c(=N)n1-c1cc(Cl)ccc1C (stereo not given) | 13% | . | . | . | .
O=C(O)c1ccccc1SC1CC(=O)N(c2cccc3ccccc23)C1=O (stereo not given) | -9% | ? | ? | 5% | 30µM*
COc1ccc(CCNC(=O)C(=O)NCC(c2ccco2)S(=O)(=O)c2ccccc2)cc1OC (stereo not given) | 1% | . | . | . | .
COCCNC(=S)Nc1ccc(N2CCCCC2)cc1 | -8% | 17% | -6 | 0% | 3.8µM*
CCNC(=O)/C(C#N)=C/c1c(N2CCN(c3ccccc3)CC2)nc2c(C)cccn2c1=O | -9% | 5% | 7 | 1% | -21%
Cc1c(C(=O)N2CCN(c3ccccn3)CC2)cccc1[N+](=O)[O-] | -9% | -4% | -8 | 1% | 0%
CCC(C)(C)n1nnnc1C(c1ccc(O)c(OC)c1)N1CCc2ccccc2C1 (stereo not given) | -10% | -4% | . | 1% | 27µM*
Oc1c(C(c2ccc(Cl)cc2)N2CCC3(CC2)OCCO3)sc2nc(-c3ccco3)nn12 (stereo not given) | 8% | . | . | . | .
Cc1ccc(OCC(=O)c2ccc(Cl)s2)c([N+](=O)[O-])n1 | -15% | -25% | -56* | 2% | ?
CCCCCNC(=O)c1ccc2c(c1)nc(C)n2-c1cccc(C)c1 | -11% | . | . | . | .
Fc1ccc(Nc2ncnc3c2nc2n3CCCCC2)c(F)c1 | -10% | . | . | . | .
CCOc1cc(/C=C2\C(=O)N(Cc3ccc(C)cc3)C(C)=C2C(=O)OC)ccc1O | -9% | 79µM* | 3 | 4% | 1%
Cc1ccc(CN(C)C(=O)c2cc(COc3ccc(F)cc3Cl)on2)o1 | -13% | -8% | ? | -5% | 15µM*
Cc1ccc(NS(=O)(=O)c2ccc3c(c2)C(=O)c2ccccc2C3=O)c(C)c1 | -20% | -15% | 0 | -4% | 0%
O=C(N/N=C/c1cccnc1)c1ccc(Cl)c(Cl)c1 | -14% | -3% | -4 | . | 1%
COc1cc(/C=N/Nc2nc(=O)[nH]nc2C)cc([N+](=O)[O-])c1O | ? | -11% | -52* | 1% | 3%
CC1CCCC2(C1)NC(=S)c1c(sc3c1CCCC3)N2 (stereo not given) | -18% | -19% | ? | -1% | 5.3µM*
N#CC1=C(N)NC(SCc2ccccc2)=C(C#N)C12CCCC2 | -25% | -23% | -63* | 2% | ?
CCOC(=O)[C@H]1NN=C(C(=O)OC)[C@@H]1c1ccccc1 | -3% | -20% | -3 | 2% | 38µM*
O=C(CCN1C(=O)/C(=C/c2ccc(Cl)cc2)SC1=S)Nc1cccc(C(=O)O)c1 | 11% | 56µM* | -3 | 3% | ?
CCCn1c(SCC(=O)NCc2ccc(F)cc2)n[nH]c1=O | 1% | -28% | -17 | 2% | 21µM*
Cc1nn(C)c(C)c1S(=O)(=O)N(CC(=O)N1CCN(c2ccccc2)CC1)c1ccc(C(C)C)cc1 | 4% | . | . | . | .
COC(=O)Oc1nsnc1N1CCOCC1 | 2% | -7% | . | 0% | 2.7µM*
COc1ccccc1OC(C)C(=O)Nc1c(C(=O)c2ccc(Cl)cc2)oc2ccccc12 (stereo not given) | -16% | . | . | . | .

Screens as filed in PubChem.
